According to article PMC7862700, “An all-to-all approach to the identification of sequence-specific readers for epigenetic DNA modifications on cytosine”:

Experiments:
Assay in all cases: DAPPL (digital affinity profiling via proximity ligation, sequencing); 10 mM Tris-HCl pH 7.5, 50 mM NaCl, 1 mM DTT, 4% glycerol, room temperature, 30 min; GST-TFs on glutathione beads, 16-mer random dsDNA library, 0.1% formaldehyde crosslink after washing; high values mean tight binding
[1] = biological target: T1, FEV (Homo sapiens, UniProt Q99581 1-238); details: protein: recombinant; tags: N-terminal GST; dsDNA, one strand shown
T1 sequence: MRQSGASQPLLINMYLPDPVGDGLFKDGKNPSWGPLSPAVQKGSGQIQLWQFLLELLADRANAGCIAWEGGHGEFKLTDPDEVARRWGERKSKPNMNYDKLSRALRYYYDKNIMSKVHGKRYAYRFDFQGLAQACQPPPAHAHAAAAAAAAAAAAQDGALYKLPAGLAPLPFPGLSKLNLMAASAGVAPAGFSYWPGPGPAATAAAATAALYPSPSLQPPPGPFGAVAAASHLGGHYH
Summary of the method: (§1)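 Beads coated with glutathione captured GST-fused human transcription factors that had been expressed in yeast, and the factors were then given DNA barcodes and pooled with a tag-only sample. The pools were incubated with 200 nmole of a random double-stranded 16-mer DNA library in Tris/NaCl/DTT/glycerol buffer for 30 min at room temperature, washed, crosslinked with 0.1% formaldehyde and proximity-ligated with BsaI/T4 ligase at 37 °C for 1 h. PCR amplification and Illumina NextSeq500 sequencing came last. Binding signal is each hexamer's read frequency for a factor divided by its frequency for the tag-only sample.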

[2] = biological target: ETV5 (Homo sapiens, UniProt P41161 1-510); details: protein: recombinant; tags: N-terminal GST; dsDNA, one strand shown
Summary of the method: as §1

[3] = biological target: HSF1 (Homo sapiens, UniProt Q00613 1-529); details: protein: recombinant; tags: N-terminal GST; chain copies: 3; dsDNA, one strand shown
Summary of the method: as §1

[4] = biological target: T2, SPIC (Homo sapiens, UniProt Q8N5J4 1-248); details: protein: recombinant; tags: N-terminal GST; dsDNA, one strand shown
T2 sequence: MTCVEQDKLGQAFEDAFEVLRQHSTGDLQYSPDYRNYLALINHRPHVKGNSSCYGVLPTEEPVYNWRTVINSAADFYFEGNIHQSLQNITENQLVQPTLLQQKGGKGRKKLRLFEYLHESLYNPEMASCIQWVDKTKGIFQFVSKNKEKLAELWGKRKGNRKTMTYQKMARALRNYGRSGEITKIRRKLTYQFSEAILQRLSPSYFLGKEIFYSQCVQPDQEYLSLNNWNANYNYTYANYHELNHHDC
Summary of the method: as §1

[5] = biological target: ELF4 (Homo sapiens, UniProt Q99607 1-663); details: protein: recombinant; tags: N-terminal GST; dsDNA, one strand shown
Summary of the method: as §1

[6] = biological target: T3, ELK4 (Homo sapiens, UniProt P28324-2 1-405); details: protein: recombinant; tags: N-terminal GST; dsDNA, one strand shown
T3 sequence: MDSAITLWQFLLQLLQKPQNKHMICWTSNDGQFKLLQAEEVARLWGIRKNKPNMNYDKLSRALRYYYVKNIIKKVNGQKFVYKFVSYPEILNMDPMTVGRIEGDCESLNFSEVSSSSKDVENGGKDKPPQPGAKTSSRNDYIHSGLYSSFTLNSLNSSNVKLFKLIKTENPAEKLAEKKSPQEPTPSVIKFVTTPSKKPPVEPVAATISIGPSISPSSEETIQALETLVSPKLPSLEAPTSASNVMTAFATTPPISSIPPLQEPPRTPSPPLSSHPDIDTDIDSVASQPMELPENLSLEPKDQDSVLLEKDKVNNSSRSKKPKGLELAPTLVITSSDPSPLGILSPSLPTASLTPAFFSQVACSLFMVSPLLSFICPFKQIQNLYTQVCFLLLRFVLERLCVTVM
Summary of the method: as §1

[7] = biological target: T4, ETV2 (Homo sapiens, UniProt O00321 1-342); details: protein: recombinant; tags: N-terminal GST; dsDNA, one strand shown
T4 sequence: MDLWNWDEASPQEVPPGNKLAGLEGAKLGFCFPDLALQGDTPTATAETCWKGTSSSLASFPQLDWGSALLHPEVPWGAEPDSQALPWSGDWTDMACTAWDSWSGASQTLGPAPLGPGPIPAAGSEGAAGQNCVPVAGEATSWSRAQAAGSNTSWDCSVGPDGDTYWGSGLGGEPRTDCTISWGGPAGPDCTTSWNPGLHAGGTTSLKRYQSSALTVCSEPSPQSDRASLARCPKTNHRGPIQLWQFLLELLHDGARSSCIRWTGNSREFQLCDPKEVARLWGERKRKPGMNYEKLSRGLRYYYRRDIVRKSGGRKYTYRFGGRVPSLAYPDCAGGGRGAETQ
Summary of the method: as §1

[8] = biological target: T5, ELF3 (Homo sapiens, UniProt P78545 1-371); details: protein: recombinant; tags: N-terminal GST; dsDNA, one strand shown
T5 sequence: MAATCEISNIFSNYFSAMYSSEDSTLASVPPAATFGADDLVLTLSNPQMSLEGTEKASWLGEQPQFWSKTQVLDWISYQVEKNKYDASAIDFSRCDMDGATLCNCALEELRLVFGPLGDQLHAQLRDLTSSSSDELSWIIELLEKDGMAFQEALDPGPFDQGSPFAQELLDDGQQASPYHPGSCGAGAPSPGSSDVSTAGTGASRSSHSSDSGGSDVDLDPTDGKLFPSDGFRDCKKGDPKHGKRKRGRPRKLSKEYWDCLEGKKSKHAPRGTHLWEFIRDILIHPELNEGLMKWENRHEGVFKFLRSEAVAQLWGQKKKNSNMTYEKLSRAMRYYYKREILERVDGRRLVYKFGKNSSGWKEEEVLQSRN
Summary of the method: as §1

[9] = biological target: CRX (Homo sapiens, UniProt O43186 1-299); details: protein: recombinant; tags: N-terminal GST; dsDNA, one strand shown
Summary of the method: as §1

[10] = biological target: ETV1 (Homo sapiens, UniProt P50549 1-477); details: protein: recombinant; tags: N-terminal GST; dsDNA, one strand shown
Summary of the method: as §1

[11] = biological target: T6, ERF (Homo sapiens, UniProt P50548 1-548); details: protein: recombinant; tags: N-terminal GST; dsDNA, one strand shown
T6 sequence: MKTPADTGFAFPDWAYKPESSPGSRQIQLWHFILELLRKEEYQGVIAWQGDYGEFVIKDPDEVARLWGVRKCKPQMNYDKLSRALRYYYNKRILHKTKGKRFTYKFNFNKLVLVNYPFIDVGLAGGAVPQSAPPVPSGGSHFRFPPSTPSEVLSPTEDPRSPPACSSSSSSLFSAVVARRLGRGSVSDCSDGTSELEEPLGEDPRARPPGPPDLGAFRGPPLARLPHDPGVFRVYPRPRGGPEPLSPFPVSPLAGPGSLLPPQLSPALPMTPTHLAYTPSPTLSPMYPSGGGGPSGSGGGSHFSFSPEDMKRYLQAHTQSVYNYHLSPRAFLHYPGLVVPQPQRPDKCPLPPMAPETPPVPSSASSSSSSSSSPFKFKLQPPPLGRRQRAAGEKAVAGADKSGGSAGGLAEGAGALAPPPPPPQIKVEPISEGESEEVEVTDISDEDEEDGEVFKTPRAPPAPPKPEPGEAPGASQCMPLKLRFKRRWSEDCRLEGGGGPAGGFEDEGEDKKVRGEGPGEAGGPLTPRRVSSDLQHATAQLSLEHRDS
Summary of the method: as §1

[12] = biological target: T7, ETV3L (Homo sapiens, UniProt Q6ZN32 1-361); details: protein: recombinant; tags: N-terminal GST; dsDNA, one strand shown
T7 sequence: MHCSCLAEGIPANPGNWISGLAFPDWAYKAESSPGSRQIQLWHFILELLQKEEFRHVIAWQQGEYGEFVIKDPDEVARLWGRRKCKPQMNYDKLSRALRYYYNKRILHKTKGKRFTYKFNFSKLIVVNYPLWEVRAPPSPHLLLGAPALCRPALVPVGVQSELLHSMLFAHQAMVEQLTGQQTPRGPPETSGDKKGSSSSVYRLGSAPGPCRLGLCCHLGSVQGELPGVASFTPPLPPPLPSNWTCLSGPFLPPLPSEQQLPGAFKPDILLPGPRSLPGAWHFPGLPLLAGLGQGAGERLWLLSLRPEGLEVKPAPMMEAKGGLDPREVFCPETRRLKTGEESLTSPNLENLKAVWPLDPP
Summary of the method: as §1

[13] = biological target: T8, ETS2 (Homo sapiens, UniProt P15036 1-469); details: protein: recombinant; tags: N-terminal GST; dsDNA, one strand shown
T8 sequence: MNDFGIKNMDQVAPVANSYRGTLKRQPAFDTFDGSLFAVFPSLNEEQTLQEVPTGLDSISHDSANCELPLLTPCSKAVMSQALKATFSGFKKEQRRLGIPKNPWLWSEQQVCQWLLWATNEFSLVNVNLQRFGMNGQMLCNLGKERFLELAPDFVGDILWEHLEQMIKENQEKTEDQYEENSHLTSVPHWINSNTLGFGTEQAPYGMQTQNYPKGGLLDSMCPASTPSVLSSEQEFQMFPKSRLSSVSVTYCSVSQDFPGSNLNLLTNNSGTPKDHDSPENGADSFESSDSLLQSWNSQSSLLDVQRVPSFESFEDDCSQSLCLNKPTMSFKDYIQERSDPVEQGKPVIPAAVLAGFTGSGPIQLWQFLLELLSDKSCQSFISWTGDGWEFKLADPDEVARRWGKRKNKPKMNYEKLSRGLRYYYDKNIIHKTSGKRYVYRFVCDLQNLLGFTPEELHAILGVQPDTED
Summary of the method: as §1

[14] = biological target: T9, SPDEF (Homo sapiens, UniProt O95238 1-335); details: protein: recombinant; tags: N-terminal GST; dsDNA, one strand shown
T9 sequence: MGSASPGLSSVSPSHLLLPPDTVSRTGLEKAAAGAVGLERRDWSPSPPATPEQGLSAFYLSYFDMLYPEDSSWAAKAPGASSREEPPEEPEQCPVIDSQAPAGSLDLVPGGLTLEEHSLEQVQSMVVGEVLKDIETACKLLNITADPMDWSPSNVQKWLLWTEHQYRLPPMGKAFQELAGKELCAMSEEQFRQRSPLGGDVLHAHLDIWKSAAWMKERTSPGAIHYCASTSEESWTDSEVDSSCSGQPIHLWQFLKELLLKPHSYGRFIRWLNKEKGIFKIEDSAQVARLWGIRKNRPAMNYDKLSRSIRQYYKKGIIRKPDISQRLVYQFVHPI
Summary of the method: as §1

[15] = biological target: T10, ETV7 (Homo sapiens, UniProt Q9Y603 1-341); details: protein: recombinant; tags: N-terminal GST; dsDNA, one strand shown
T10 sequence: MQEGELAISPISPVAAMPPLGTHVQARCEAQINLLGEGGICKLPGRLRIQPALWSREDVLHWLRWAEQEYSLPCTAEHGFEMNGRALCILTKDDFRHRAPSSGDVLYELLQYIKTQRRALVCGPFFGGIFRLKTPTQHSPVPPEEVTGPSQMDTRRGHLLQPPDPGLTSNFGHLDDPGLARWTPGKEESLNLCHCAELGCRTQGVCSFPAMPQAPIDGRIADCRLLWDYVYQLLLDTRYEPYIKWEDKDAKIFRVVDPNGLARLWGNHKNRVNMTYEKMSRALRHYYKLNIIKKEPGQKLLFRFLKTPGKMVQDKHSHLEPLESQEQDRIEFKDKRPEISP
Summary of the method: as §1

[16] = biological target: T11, ELF5 (Homo sapiens, UniProt Q9UKW6-2 1-255); details: protein: recombinant; tags: N-terminal GST; dsDNA, one strand shown
T11 sequence: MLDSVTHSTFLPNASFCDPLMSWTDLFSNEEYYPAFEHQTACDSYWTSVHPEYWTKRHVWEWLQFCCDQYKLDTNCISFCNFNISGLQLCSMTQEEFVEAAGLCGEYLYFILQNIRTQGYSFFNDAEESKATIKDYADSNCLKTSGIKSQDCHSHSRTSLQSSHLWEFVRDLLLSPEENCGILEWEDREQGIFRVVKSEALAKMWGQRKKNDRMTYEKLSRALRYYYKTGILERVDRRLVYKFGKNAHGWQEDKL
Summary of the method: as §1

[17] = biological target: T12, ETV3 (Homo sapiens, UniProt P41162-2 1-143); details: protein: recombinant; tags: N-terminal GST; dsDNA, one strand shown
T12 sequence: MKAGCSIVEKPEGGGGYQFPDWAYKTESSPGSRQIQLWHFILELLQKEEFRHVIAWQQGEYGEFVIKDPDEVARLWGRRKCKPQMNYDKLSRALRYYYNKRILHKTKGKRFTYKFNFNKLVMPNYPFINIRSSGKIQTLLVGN
Summary of the method: as §1

[18] = biological target: ETV6 (Homo sapiens, UniProt P41212 1-452); details: protein: recombinant; tags: N-terminal GST; dsDNA, one strand shown
Summary of the method: as §1

Chain of HSF1 (Q00613 whole entry): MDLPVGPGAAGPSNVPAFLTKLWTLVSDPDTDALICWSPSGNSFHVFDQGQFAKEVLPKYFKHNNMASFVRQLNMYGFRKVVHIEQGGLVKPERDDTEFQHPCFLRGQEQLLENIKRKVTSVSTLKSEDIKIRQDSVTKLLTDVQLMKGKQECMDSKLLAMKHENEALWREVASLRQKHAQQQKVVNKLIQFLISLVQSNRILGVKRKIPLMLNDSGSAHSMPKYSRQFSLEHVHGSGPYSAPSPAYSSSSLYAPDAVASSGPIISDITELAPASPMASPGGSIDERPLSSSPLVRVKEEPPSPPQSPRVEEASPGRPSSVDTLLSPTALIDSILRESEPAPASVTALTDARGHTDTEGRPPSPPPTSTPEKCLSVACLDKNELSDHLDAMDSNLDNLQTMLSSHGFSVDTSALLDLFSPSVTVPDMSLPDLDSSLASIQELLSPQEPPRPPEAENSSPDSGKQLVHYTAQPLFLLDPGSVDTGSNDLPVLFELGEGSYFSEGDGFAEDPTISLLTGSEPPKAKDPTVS
Chain of ETV6 (P41212 whole entry): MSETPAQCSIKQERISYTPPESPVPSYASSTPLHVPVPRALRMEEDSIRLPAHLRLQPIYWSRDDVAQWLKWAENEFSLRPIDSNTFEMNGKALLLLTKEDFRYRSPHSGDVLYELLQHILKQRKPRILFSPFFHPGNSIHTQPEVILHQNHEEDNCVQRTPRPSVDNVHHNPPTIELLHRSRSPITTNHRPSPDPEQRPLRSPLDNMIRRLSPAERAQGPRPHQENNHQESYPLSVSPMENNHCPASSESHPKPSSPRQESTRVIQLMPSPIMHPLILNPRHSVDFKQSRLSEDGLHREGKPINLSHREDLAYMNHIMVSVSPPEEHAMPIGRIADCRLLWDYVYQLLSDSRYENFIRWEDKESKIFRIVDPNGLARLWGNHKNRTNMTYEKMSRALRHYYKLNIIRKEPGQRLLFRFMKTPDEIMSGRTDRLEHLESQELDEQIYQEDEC
Chain of ETV1 (P50549 whole entry): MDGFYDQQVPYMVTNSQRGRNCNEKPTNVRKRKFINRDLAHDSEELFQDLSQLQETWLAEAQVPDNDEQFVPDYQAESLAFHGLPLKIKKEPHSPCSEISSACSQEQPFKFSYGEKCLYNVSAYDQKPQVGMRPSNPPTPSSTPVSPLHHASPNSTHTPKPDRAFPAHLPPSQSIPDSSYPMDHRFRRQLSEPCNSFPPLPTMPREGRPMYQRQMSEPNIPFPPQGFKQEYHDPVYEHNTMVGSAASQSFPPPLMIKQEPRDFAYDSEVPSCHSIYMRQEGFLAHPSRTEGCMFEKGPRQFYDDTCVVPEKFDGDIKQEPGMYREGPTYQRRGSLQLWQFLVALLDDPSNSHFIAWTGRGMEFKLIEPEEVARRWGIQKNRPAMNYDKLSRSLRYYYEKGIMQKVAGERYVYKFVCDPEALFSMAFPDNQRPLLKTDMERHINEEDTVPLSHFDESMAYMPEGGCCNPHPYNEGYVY
Chain of CRX (O43186 whole entry): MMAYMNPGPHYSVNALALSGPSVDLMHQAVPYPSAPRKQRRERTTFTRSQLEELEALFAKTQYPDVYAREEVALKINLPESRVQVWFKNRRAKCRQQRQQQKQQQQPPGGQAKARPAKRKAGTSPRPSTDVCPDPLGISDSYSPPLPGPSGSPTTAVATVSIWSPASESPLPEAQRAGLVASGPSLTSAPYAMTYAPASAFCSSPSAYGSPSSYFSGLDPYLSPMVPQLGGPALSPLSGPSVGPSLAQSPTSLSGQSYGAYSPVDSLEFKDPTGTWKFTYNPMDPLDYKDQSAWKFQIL
Chain of ETV5 (P41161 whole entry): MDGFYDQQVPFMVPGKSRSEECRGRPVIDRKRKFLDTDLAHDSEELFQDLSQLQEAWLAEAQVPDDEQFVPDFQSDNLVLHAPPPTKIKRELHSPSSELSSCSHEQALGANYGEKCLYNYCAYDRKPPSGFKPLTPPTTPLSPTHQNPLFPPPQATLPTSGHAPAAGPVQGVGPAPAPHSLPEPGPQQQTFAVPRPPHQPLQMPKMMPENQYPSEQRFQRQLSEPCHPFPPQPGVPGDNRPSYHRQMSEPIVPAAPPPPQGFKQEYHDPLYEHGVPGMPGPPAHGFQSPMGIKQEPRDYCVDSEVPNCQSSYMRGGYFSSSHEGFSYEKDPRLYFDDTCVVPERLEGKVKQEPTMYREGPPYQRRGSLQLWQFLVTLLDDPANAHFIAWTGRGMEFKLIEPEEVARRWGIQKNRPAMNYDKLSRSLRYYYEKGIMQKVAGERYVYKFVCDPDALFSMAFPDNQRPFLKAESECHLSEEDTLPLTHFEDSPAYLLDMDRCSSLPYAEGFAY
Chain of ELF4 (Q99607 whole entry): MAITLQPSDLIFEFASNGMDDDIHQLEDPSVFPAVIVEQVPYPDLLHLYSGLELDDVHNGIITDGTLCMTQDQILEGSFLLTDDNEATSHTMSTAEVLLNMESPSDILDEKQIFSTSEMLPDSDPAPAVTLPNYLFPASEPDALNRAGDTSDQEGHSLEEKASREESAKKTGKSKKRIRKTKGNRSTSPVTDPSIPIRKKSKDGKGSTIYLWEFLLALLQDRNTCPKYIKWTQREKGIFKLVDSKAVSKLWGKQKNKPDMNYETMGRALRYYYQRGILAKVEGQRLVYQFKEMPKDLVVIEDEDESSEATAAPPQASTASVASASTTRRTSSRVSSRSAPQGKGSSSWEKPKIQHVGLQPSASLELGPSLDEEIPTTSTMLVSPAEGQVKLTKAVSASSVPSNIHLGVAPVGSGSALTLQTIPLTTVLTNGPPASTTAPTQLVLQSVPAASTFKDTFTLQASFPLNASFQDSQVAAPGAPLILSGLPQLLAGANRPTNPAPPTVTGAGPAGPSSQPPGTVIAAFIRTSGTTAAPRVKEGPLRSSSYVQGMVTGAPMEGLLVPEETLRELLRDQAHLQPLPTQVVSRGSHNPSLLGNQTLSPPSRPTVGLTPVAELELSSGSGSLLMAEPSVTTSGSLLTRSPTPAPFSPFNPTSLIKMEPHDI

Sequence: GCTGAA
- binding signal [1]: 1.03 fold enrichment (6-mer frequency, TF over GST control)
- binding signal [2]: 1.16 fold enrichment (6-mer frequency, TF over GST control)
- binding signal [3]: 1.04 fold enrichment (6-mer frequency, TF over GST control)
- binding signal [4]: 1.31 fold enrichment (6-mer frequency, TF over GST control)
- binding signal [5]: 1.1 fold enrichment (6-mer frequency, TF over GST control)
- binding signal [6]: 1.23 fold enrichment (6-mer frequency, TF over GST control)
- binding signal [7]: 1.21 fold enrichment (6-mer frequency, TF over GST control)
- binding signal [8]: 1.18 fold enrichment (6-mer frequency, TF over GST control)
- binding signal [9]: 1.05 fold enrichment (6-mer frequency, TF over GST control)
- binding signal [10]: 1.05 fold enrichment (6-mer frequency, TF over GST control)
- binding signal [11]: 1.16 fold enrichment (6-mer frequency, TF over GST control)
- binding signal [12]: 1.13 fold enrichment (6-mer frequency, TF over GST control)
- binding signal [13]: 1.16 fold enrichment (6-mer frequency, TF over GST control)
- binding signal [14]: 1.17 fold enrichment (6-mer frequency, TF over GST control)
- binding signal [15]: 1.08 fold enrichment (6-mer frequency, TF over GST control)
- binding signal [16]: 1 fold enrichment (6-mer frequency, TF over GST control)
- binding signal [17]: 1.1 fold enrichment (6-mer frequency, TF over GST control)
- binding signal [18]: 1.09 fold enrichment (6-mer frequency, TF over GST control)
